Screens as filed in PubChem BioAssay.
In the library only some 12% were active in any assay of this set; here they are far more common.
ROMK mod: ROMK potassium channel modulators, primary screen, cell-based, thallium flux, MLSMR library | ATP-sensitive inward rectifier potassium channel 1 (Homo sapiens), P48048 | Tet-inducible ROMK, thallium flux fluorescence; actives lie on both sides | B-score at 10 µM | 130,000 compounds, 2% hits;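 active = signal ratio slope over the read window, or its plate-corrected B-score, at least 3 SD from the plate mean, either direction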;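 also: B-score of the F/F0 ratio slope over 7 to 12 s after thallium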
INS promoter inh: inhibitors of insulin promoter-driven GFP, primary screen, imaging, TRM-6 cells (human fetal islet line), eGFP reporter, cell count. reporter expression induced with tamoxifen. inhibition, % at 2 µM. 130,000 compounds, 0.9% hits. AID 1273, 2008;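 active = inhibition above the mean plus 3 SD, with well images judged a real hit on visual review, cut at about 60% in these data, passing the limit was not always enough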
WT yeast gro inh: growth inhibition of WT strain, primary screen, mitochondrial fusion inhibitor project, WT and mutant strains, chemical genetic; inhibition, % at 10 µM; mitochondrial fusion phenotypic screen; 190,000 compounds, 2.1% hits; in the data active = inhibition above about 58%; tested in S. cerevisiae
KCC2 mod: KCC2 cotransporter modulators, thallium flux, primary screen, cell-based, HEK293 KCC2, FluoZin-2 fluorescence, MLSMR; Solute carrier family 12 member 5 (Homo sapiens), Q9H2X9; KCC2 cells, thallium flux FluoZin-2 fluorescence; B-score of Tl+ flux slope (higher = more flux/activation; lower = inhibition) at 10 µM; 190,000 compounds, 2.2% hits;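 active = thallium flux slope and its plate-corrected score both differing from the plate sample mean at a set confidence after two filtering rounds, in either direction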;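 also: slope of fluorescence scaled to starting intensity during 10 to 20 s after thallium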
Target sequence (Q9H2X9 whole entry, looked up): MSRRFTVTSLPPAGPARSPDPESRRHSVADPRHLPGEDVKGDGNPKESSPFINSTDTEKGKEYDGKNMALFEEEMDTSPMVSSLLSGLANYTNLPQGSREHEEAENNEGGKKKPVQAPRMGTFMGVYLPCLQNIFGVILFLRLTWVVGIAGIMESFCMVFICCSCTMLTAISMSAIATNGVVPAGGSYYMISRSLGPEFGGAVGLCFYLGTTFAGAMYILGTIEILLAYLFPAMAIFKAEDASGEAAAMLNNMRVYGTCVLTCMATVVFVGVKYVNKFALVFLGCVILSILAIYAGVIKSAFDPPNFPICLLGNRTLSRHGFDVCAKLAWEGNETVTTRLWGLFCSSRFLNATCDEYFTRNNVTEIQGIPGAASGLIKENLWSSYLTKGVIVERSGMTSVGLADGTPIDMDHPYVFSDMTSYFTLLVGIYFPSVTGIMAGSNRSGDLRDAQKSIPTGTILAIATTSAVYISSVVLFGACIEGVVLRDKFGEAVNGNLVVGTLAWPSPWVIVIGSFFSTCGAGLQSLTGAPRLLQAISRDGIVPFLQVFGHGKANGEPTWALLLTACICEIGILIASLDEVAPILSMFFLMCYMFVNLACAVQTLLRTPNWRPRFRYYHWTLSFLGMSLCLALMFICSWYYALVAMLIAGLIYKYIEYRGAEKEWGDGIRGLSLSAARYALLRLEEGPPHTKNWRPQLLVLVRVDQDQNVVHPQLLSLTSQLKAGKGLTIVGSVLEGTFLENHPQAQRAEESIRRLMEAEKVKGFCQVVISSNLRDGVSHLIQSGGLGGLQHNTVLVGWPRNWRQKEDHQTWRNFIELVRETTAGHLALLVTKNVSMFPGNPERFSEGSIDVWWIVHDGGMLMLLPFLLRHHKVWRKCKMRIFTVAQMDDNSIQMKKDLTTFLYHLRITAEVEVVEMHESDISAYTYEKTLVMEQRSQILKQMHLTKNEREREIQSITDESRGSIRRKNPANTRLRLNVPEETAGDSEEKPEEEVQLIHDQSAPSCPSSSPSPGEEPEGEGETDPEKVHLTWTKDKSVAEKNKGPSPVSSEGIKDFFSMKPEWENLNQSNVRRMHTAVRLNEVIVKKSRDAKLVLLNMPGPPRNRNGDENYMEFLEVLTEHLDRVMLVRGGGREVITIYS
Ins promoter up: insulin promoter activators in MIN6 cells, imaging, high-content screening, mouse beta cells; z-score at 5 µM; MIN6 insulin promoter-GFP reporter; stronger effect = higher value; AID 1625, 2009; 190,000 compounds, 0.3% hits;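 active = z-score above 3 at 5 µM with at least 500 cells counted in the well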
Lmaj promast: Leishmania major promastigote growth inhibition, primary screen. 200,000 compounds, 9% hits. Leishmania major promastigotes, resazurin fluorescence viability. inhibition, % at 10 µM; in the data active = inhibition above about 50%;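 also: promastigotes grown with compound for 44 hours at 28 °C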
Hits are given with their value.

How did CCn1c(SCC(=O)Nc2cc(C)on2)nnc1-c1ccc(S(=O)(=O)N2CCCC2)cc1 do in these assays?
WT yeast gro inh: inactive; KCC2 mod: inactive; Ins promoter up: inactive; Lmaj promast: 69.1

Results for Clc1ccc(OCCSCc2nc3ccccc3[nH]2)cc1 ?
INS promoter inh: inactive; WT yeast gro inh: 79; Ins promoter up: inactive; Lmaj promast: inactive

Results for C=CCn1c(=O)/c(=C/c2ccc(C)o2)s/c1=C(/C#N)C(=O)c1ccccc1 ?
WT yeast gro inh: inactive; KCC2 mod: inactive; Ins promoter up: inactive; Lmaj promast: inactive

How did Cc1c(/C=N/NC(=O)COc2ccccc2[N+](=O)[O-])c2ccccc2n1C do in these assays?
ROMK mod: inactive; INS promoter inh: inactive; WT yeast gro inh: inactive; KCC2 mod: inactive; Ins promoter up: inactive; Lmaj promast: 56.0

Results for CN(c1ccccc1)S(=O)(=O)c1ccc(NC(=S)NC(=O)C2CC2)cc1 ?
ROMK mod: inactive; INS promoter inh: inactive; WT yeast gro inh: 68; KCC2 mod: inactive; Ins promoter up: inactive; Lmaj promast: 75

Results for COC(=O)c1sc2nc(-c3ccccc3)nc(N3CCN(C)CC3)c2c1C ?
ROMK mod: inactive; INS promoter inh: inactive; WT yeast gro inh: inactive; KCC2 mod: inactive; Ins promoter up: inactive; Lmaj promast: 55

How did CCOC(=O)COn1c(=O)c(-c2cc3ccccc3o2)[n+]([O-])c2ccccc21 do in these assays?
INS promoter inh: inactive; WT yeast gro inh: inactive; KCC2 mod: inactive; Ins promoter up: inactive; Lmaj promast: inactive

How did Cc1ccc(CN(Cc2cccnc2)C(=O)CN2C(=O)COc3ccccc32)o1 do in these assays?
ROMK mod: inactive; WT yeast gro inh: inactive; KCC2 mod: inactive; Ins promoter up: inactive; Lmaj promast: 73

How did O=C1CN=C(Nc2ccc(Cl)cc2)N1c1ccccc1 do in these assays?
INS promoter inh: inactive; WT yeast gro inh: inactive; KCC2 mod: inactive; Ins promoter up: inactive; Lmaj promast: inactive

How did CS(=O)(=O)NCCNc1ccc(C(F)(F)F)cc1[N+](=O)[O-] do in these assays?
ROMK mod: inactive; INS promoter inh: inactive; WT yeast gro inh: inactive; KCC2 mod: inactive; Ins promoter up: inactive; Lmaj promast: inactive

What do the screens show for `CN(C(=O)/C=C/c1ccc([N+](=O)[O-])s1)c1ccccc1`?
ROMK mod: inactive; INS promoter inh: inactive; WT yeast gro inh: inactive; KCC2 mod: inactive; Ins promoter up: inactive; Lmaj promast: 97.8

What do the screens show for `CCOC(=O)c1cnc2ccc(OCC)cc2c1NCCN1CCOCC1`?
INS promoter inh: inactive; WT yeast gro inh: inactive; KCC2 mod: inactive; Ins promoter up: inactive; Lmaj promast: 55

What do the screens show for `COc1ccc(N(C(=O)Cn2nnc3ccccc32)C(C(=O)NCc2ccco2)c2cccnc2)cc1` (stereo not drawn)?
ROMK mod: inactive; INS promoter inh: inactive; WT yeast gro inh: inactive; KCC2 mod: inactive; Ins promoter up: inactive; Lmaj promast: inactive

How did Cc1ccc2cc(CN(Cc3cccs3)C(=O)c3ccco3)c3nnnn3c2c1C do in these assays?
ROMK mod: inactive; INS promoter inh: inactive; WT yeast gro inh: 58.5; KCC2 mod: inactive; Ins promoter up: inactive; Lmaj promast: inactive

How did Cc1[nH]c(-c2ccc3c(c2)OCO3)nc1C(=O)O do in these assays?
WT yeast gro inh: inactive; KCC2 mod: inactive; Ins promoter up: inactive; Lmaj promast: inactive

How did Cc1nn(-c2ccccc2)c(Cl)c1C(=O)NCCCCNC(=O)c1c(C)nn(-c2ccccc2)c1Cl do in these assays?
INS promoter inh: inactive; WT yeast gro inh: inactive; KCC2 mod: inactive; Ins promoter up: inactive; Lmaj promast: inactive

Results for Cc1[nH]n(-c2ncc(-c3ccc(Cl)cc3)s2)c(=O)c1C(c1ccc(Cl)cc1)C(C#N)C#N (stereo not drawn) ?
ROMK mod: inactive; INS promoter inh: inactive; WT yeast gro inh: inactive; KCC2 mod: inactive; Ins promoter up: inactive; Lmaj promast: 99

How did Cc1ccc(OCC(=O)N/N=C/c2cccn2C)cc1 do in these assays?
INS promoter inh: 71; WT yeast gro inh: inactive; Lmaj promast: inactive

Results for Cn1nc([N+](=O)[O-])nc1Sc1nnnn1-c1cccc(C(=O)O)c1 ?
ROMK mod: inactive; KCC2 mod: inactive; Ins promoter up: inactive

What do the screens show for `Cc1nn(CCCC(=O)NCc2ccc(F)cc2)c(C)c1[N+](=O)[O-]`?
ROMK mod: inactive; INS promoter inh: inactive; WT yeast gro inh: inactive; KCC2 mod: inactive; Ins promoter up: inactive; Lmaj promast: inactive

What do the screens show for `CCn1c(SCC(=O)NCCc2ccccc2)nnc1C(C)C`?
INS promoter inh: inactive; WT yeast gro inh: inactive; KCC2 mod: inactive; Ins promoter up: inactive; Lmaj promast: inactive

What do the screens show for `Cc1nc2ccccc2nc1N/N=C/c1ccc(O)cc1`?
ROMK mod: inactive; KCC2 mod: inactive; Ins promoter up: inactive

What do the screens show for `CCOc1ccc(NC(=O)C2CC(=O)N(C(C)C)C2)cc1` (stereo not drawn)?
INS promoter inh: inactive; WT yeast gro inh: 63; KCC2 mod: inactive; Ins promoter up: inactive; Lmaj promast: inactive

How did Cc1[nH]c2ccccc2c1SCc1nnc(SCc2ccccc2)n1C do in these assays?
Ins promoter up: inactive

How did N=c1n(CCO)c2ccccc2n1Cc1ccccc1Cl do in these assays?
INS promoter inh: inactive; WT yeast gro inh: inactive; KCC2 mod: inactive; Ins promoter up: inactive; Lmaj promast: inactive

What do the screens show for `COc1cc(CNCCSc2nnnn2C)cc(Br)c1OCc1ccc(F)cc1`?
ROMK mod: inactive; INS promoter inh: inactive; WT yeast gro inh: inactive; KCC2 mod: inactive; Ins promoter up: inactive; Lmaj promast: 95

What do the screens show for `COc1cc(NC(=O)C2=C(N3CCOCC3)/C(=C\c3ccc(N(C)C)cc3)CCC2)cc(OC)c1OC`?
ROMK mod: inactive; INS promoter inh: inactive; WT yeast gro inh: inactive; KCC2 mod: inactive; Ins promoter up: inactive; Lmaj promast: 98.0

What do the screens show for `Cc1cccc(C)c1NC(=O)C[N+](C)(C)CC(O)COc1cccc2ccccc12` (stereo not drawn)?
ROMK mod: inactive; WT yeast gro inh: inactive; KCC2 mod: inactive; Ins promoter up: inactive; Lmaj promast: inactive

What do the screens show for `O=C(CCCc1ccccc1)N1CCN(c2ccc([N+](=O)[O-])cc2)CC1`?
INS promoter inh: inactive; WT yeast gro inh: inactive; KCC2 mod: inactive; Ins promoter up: inactive; Lmaj promast: 58

How did Cc1ccc(S(=O)(=O)N2CCN(c3ccc(C(=O)N4CCOCC4)cc3[N+](=O)[O-])CC2)cc1 do in these assays?
INS promoter inh: inactive; WT yeast gro inh: inactive; KCC2 mod: inactive; Ins promoter up: inactive; Lmaj promast: 61

What do the screens show for `CCCc1ccc(Oc2c(-c3ccc(O)c(C)c3O)n[nH]c2C)cc1`?
WT yeast gro inh: 89.7; KCC2 mod: inactive; Ins promoter up: inactive; Lmaj promast: inactive

What do the screens show for `Cc1ccc2[nH]c3c(N4CCc5ccccc5C4)ncnc3c2c1`?
INS promoter inh: inactive; WT yeast gro inh: inactive; KCC2 mod: inactive; Ins promoter up: inconclusive; Lmaj promast: 68
